Results on six compounds are retold here after PubChem BioAssay.

Calls of active or inactive are those of the source.

The subject of test [1] is Plasmodium falciparum Sir2 (PF13_0152, Sir2A). In words: Plasmodium falciparum Sir2A binding compounds – biochemical, small-molecule microarray, 635 nm fluorescence, primary screen (AID 1098).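 Note: score merges spot fluorescence intensity with its signal-to-noise ratio.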 The settings on record: fluorescence 635 nm, higher = more signal.
The nature of test [2]: probe aDKK1 binding to arrayed compounds – biochemical, biotinylated probe, 635/667 nm fluorescence, primary screen (AID 1099).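 Note: score merges 667nm spot fluorescence with signal to noise across triplicate slides.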 The conditions noted are these: small-molecule microarray, higher = more signal.
The nature of test [3]: probe aCHRDL2 binding to arrayed compounds – biochemical, biotinylated probe, 635/667 nm fluorescence, primary screen (AID 1100). The settings on record: small-molecule microarray, higher = more signal.
The nature of test [4]: change in splice reporter luminescence, either direction, cell-based, HEK293, spliceosome inhibition project, primary screen (AID 1101).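 Note: HEK293 cells carrying a splicing-competent luciferase reporter gene; test concentration not given here.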 The settings on record: HEK293 splicing luciferase reporter, 24 h, higher = more signal, called active from +8 up or from −8 down.
The target in test [5] is Fibroblast growth factor 10 (Homo sapiens) (UniProt O15520). In words: compounds binding fibroblast growth factor 10 – biochemical, small-molecule microarray, 635 nm fluorescence, primary screen (AID 1102). The settings on record: FGF10 binding, fluorescence 635 nm, higher = more signal.
Test [6] has as its system glycogen synthase kinase-3 (GSK3A per assay name; protocol says GSK3B). The test can be described thus: compounds binding glycogen synthase kinase-3 – biochemical, small-molecule microarray, 635 nm fluorescence, GSK3A, primary screen (AID 1103). Note: the record names both GSK3A and GSK3B. The conditions noted are these: fluorescence 635 nm, higher = more signal.
Test [7] addresses Epidermal growth factor receptor (Homo sapiens) (UniProt P00533). In words: compounds binding epidermal growth factor receptor – biochemical, small-molecule microarray, 635 nm fluorescence, primary screen (AID 1104).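 Note: score merges 667 nm emission intensity with spot signal to noise over triplicate slides.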 The settings on record: EGFR binding, higher = more signal.
The target of test [8] is Follistatin-related protein 3 (Homo sapiens) (UniProt O95633). In words: compounds binding follistatin-related protein 3 – biochemical, small-molecule microarray, 635 nm fluorescence, primary screen (AID 1105).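 Note: score merges emission near 667 nm and signal to noise per printed spot across three slides.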 The settings on record: FSTL3 binding, higher = more signal.
Test [9] has as its target Dickkopf-related protein 1 (Homo sapiens) (UniProt O94907). The test can be described thus: small molecules binding DKK1 protein – biochemical, small-molecule microarray, 635 nm fluorescence scan, primary screen (AID 1106).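 Note: score merges emission near 667 nm with signal to noise over three replicate slides.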 The conditions noted are these: higher = more signal.
Test [10] deals with Inhibin beta A chain (activin A). The test can be described thus: small molecules binding activin A – biochemical, small-molecule microarray, 635 nm fluorescence scan, primary screen (AID 1107).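 Note: mouse activin A protein probed at 4.33 µg/mL on printed slides; score merges bound-protein fluorescence near 667 nm with spot signal-to-noise.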 The settings on record: INHBA, higher = more signal.
For test [11], the system named is Human papillomavirus type 1a protein E7 (residues 44-93). In words: small molecules binding HPV E7 44-93 – biochemical, small-molecule microarray, residues 44-93, 635 nm fluorescence, primary screen (AID 1108).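 Note: E7 fragment applied at 1 µg/mL in TBST for 1 h at 4 C; score combines spot fluorescence with its signal to noise ratio.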 The settings on record: fluorescence 635 nm, higher = more signal.
Test [12] is described as follows: hepatitis C replication reporter changes, two-sided – Huh7 cells, luciferase reporter, HCV replication inhibitor project, primary screen (AID 1109).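 Note: huh7 hepatoma cells harbouring a luciferase neomycin HCV replicon reporter; luciferase luminescence as measure of HCV replicon replication; test concentration not given here.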 The settings on record: Huh7 HCV replicon luciferase reporter, 48 h; higher = more signal. On the technique in general: Reporter assays use an easily measured gene product as a stand-in for the process of interest.
Test [13] addresses Left-right determination factor 2 (Homo sapiens) (UniProt O00292). In words: small molecules binding LEFTY2 protein – biochemical, small-molecule microarray, 635 nm fluorescence scan, primary screen (AID 1110). The conditions noted are these: higher = more signal.
For test [14], the target named is Calmodulin-1 (Homo sapiens) (UniProt P0DP23). In words: small molecules binding calmodulin-1 with EGTA – biochemical, small-molecule microarray, Cy5-labelled CALM1, profiling panel (AID 1111).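 Note: labelled calmodulin applied in Tris saline Tween buffer holding calcium plus EGTA and DTT.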 The settings on record: Cy5-CALM1 binding fluorescence, higher = more signal.
The target is the same in test [15]. In words: small molecules binding Ca-loaded calmodulin-1 – biochemical, small-molecule microarray, Cy5-labelled CALM1, plus calcium, artefact control for SMM control-protein annotation, profiling panel (AID 1112).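 Note: score merges spot fluorescence with signal to noise from triplicate slides.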 The conditions noted are these: Cy5-CALM1 binding fluorescence, higher = more signal.
Test [16] is described as follows: probe aWnt5a binding to arrayed compounds – biochemical, biotinylated probe, 635/667 nm fluorescence, primary screen (AID 1113).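 Note: score merges 667 nm fluorescence intensity with signal-to-noise per printed feature.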 The settings on record: small-molecule microarray, higher = more signal.
Test [17] in a line: probe aShh binding to arrayed compounds – biochemical, biotinylated probe, 635/667 nm fluorescence, primary screen (AID 1114).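 Note: probe is biotin-labelled aShh protein from a stem cell growth factor screen; measures binding of labelled protein to compounds printed on the slide; score merges feature fluorescence at 667 nm with signal-to-noise.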 The conditions noted are these: small-molecule microarray, higher = more signal.
Test [18] in a line: probe aNog binding to arrayed compounds – biochemical, biotinylated probe, 635/667 nm fluorescence, primary screen (AID 1115).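 Note: probe is biotinylated aNog protein used at 0.15 µg/mL for 1 h at 4 C; z-score combines 667 nm fluorescence of each spot with its signal to noise.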 The conditions noted are these: small-molecule microarray, higher = more signal.
Test [19] has as its target Torsin-1A-interacting protein 1 (Homo sapiens) (UniProt Q5JTV8). In words: compound microarray binding of lysate hLAP1 – cell lysate, small-molecule microarray, COS7 lysate, 635/667 nm fluorescence, primary screen (AID 1116). The conditions noted are these: 635 nm fluorescence, higher = more signal.
Test [20] deals with Alpha-bungarotoxin (Bungarus multicinctus) (UniProt P60615). In words: compounds binding labelled alpha-BTX control protein – biochemical, small-molecule microarray, Alexa647 label, 635/667 nm fluorescence, artefact control for SMM control protein annotation, profiling panel (AID 1117). The settings on record: alpha-BTX-A647 binding fluorescence, higher = more signal.
Chain of Alpha-bungarotoxin (Bungarus multicinctus) (P60615 whole entry, looked up): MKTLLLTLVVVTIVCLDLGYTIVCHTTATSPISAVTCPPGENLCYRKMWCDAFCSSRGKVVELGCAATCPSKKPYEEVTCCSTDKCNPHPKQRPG

Chain of Follistatin-related protein 3 (Homo sapiens) (O95633 whole entry, looked up): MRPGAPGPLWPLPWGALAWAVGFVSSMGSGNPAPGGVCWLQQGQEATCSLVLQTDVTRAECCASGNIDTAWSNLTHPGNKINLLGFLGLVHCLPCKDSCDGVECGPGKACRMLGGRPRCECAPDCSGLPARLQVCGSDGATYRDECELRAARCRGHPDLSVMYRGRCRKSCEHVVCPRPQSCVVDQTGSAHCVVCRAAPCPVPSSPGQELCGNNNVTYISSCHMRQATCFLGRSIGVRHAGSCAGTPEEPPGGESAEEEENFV
Chain of Epidermal growth factor receptor (Homo sapiens) (P00533 whole entry, looked up): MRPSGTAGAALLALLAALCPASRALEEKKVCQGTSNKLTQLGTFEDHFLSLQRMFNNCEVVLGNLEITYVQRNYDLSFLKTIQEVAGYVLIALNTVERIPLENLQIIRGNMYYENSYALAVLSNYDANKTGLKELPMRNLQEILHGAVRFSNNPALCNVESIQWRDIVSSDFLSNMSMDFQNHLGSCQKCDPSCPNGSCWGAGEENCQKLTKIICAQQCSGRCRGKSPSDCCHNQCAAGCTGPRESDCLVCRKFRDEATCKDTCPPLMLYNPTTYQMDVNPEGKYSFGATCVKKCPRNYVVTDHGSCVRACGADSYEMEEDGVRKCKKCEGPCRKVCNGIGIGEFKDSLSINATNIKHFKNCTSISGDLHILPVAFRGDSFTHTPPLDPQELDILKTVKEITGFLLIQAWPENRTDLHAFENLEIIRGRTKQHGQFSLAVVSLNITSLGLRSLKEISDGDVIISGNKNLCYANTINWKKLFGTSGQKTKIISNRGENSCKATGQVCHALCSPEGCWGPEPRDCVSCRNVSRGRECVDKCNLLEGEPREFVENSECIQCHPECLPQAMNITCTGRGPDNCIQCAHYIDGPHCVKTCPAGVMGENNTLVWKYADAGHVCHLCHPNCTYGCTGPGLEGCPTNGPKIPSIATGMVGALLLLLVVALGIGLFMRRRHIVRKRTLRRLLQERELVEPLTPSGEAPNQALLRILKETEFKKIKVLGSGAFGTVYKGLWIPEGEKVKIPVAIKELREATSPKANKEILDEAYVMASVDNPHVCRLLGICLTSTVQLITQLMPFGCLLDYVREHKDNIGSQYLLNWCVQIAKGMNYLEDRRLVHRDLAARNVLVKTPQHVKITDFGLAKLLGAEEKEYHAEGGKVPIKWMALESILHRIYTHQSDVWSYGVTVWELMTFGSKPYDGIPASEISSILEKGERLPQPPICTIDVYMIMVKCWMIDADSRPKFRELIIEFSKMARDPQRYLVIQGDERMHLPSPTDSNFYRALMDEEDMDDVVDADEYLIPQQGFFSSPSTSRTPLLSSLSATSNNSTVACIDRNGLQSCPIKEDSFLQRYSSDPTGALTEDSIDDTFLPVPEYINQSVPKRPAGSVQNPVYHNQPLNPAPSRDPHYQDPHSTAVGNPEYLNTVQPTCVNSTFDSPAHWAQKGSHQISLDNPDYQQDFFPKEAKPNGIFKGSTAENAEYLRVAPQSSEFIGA
Chain of Left-right determination factor 2 (Homo sapiens) (O00292 whole entry, looked up): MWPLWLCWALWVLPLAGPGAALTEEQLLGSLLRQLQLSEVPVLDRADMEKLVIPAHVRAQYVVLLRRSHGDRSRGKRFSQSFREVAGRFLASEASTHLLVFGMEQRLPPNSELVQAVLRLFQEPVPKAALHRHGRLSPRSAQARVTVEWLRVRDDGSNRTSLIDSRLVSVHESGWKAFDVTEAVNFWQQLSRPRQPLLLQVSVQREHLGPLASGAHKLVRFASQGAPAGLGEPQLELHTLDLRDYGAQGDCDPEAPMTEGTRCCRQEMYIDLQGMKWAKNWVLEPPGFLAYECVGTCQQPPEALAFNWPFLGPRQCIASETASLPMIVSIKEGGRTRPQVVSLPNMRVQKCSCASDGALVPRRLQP
Chain of Torsin-1A-interacting protein 1 (Homo sapiens) (Q5JTV8 whole entry, looked up): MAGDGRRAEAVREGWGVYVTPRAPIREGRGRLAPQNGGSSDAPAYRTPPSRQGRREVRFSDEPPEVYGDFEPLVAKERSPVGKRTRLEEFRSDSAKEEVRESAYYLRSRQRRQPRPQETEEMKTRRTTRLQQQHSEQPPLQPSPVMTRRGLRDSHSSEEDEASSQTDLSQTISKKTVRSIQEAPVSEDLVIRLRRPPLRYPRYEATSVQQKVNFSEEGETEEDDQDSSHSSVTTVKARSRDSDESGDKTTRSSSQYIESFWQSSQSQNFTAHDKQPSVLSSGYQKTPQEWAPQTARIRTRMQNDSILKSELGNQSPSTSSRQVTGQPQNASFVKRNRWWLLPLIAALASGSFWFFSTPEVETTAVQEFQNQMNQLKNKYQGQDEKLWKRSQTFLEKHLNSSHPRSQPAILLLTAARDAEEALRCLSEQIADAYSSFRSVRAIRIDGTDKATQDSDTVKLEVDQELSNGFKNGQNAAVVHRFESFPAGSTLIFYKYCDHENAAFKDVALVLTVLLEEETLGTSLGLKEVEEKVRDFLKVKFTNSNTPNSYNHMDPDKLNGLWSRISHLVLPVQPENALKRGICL
Chain of Fibroblast growth factor 10 (Homo sapiens) (O15520 whole entry, looked up): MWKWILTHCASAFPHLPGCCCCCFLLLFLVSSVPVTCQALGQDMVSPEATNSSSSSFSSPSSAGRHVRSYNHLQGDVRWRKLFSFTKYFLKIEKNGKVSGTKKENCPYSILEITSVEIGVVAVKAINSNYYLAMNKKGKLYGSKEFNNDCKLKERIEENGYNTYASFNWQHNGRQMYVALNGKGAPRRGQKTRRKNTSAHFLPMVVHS
Chain of Dickkopf-related protein 1 (Homo sapiens) (O94907 whole entry, looked up): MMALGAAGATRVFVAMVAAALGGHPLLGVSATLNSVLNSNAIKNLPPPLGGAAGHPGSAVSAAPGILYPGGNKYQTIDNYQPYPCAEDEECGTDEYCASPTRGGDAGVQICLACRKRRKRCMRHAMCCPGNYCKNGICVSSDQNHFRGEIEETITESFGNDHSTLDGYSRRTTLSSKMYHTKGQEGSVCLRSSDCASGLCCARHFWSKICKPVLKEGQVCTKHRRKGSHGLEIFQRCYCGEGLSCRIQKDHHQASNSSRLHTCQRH

With `COC(=O)[C@@]1(Cc2ccc(F)cc2)[C@@H]2C(=CC(=O)[C@H]2CC(=O)C(=O)N2CCCC2)CN1C(=O)c1ccccc1`, the composite z-score was determined as 0.9 in test [1]; 1.72 in [2]; 0.978 in test [3]; 1.48 in test [5]; 0.573 in test [6]; 1.36 in test [7]. Also, the composite z-score is 1.39 in test [8]; 0.467 in test [9]; 1.19 in [10]; 1.47 in test [11]; 0.643 in [13]; 1.38 in [14]. Also, the composite z-score in test [15] was -0.24; in [16], 0.625; in test [17], 0.761; in test [18], 2.06; in test [19], 1.25; in [20], 0.683. Also, the z-score in test [4] is -4.12 (inactive); in test [12], -2.78.

Turning to `C=C(/C=C\CNS(=O)(=O)c1ccc(C)cc1)[C@H](O)[C@H]1CCCN1S(=O)(=O)c1ccccc1[N+](=O)[O-]`, the composite z-score in test [1] is 0.0251; in [2] it was -0.142; in [3], -0.55; in test [5] it was 0.598; in [6], 0.215; in test [7], 0.629. Moreover, the composite z-score in [8] was 0.122; in [9], 0.524; in test [10], 0.509; in [11] it was -0.251; in [13], 0.318; in test [14], -0.337. Also, the composite z-score in [15] was -0.477; in test [16], -0.0405; in test [17], -0.138; in test [18], -0.219; in [19], 0.612; in test [20], 0.293. Further, the z-score in test [4] is -0.465 (inactive); in test [12] it was -3.55.

`CCCCC(=C=CC[C@@H](O)c1ccccc1OCCO)C[C@@H](O)c1ccccn1`: the composite z-score is 1.55 in [1]; -0.124 in test [2]; -0.167 in test [3]; 0.473 in [5]; -0.644 in test [6]; 0.125 in [7]. Also, the composite z-score in test [8] was 0.143; in [9], 0.141; in test [10], 0.624; in [11] it was 0.361; in test [13], -0.139; in test [14], -0.408. Further, the composite z-score in [15] is -0.669; in [16], -0.113; in test [17], -0.0904; in test [18], -0.108; in test [19] it was -0.194; in test [20] it was 0.888. Also, the z-score in test [4] was -0.0777 (inactive); in test [12], -1.61.

Regarding `C=C(C(=O)CC[C@@H](OC(=O)c1ccccc1-c1ccccc1C(=O)O)c1ccc(CO)o1)C(C)C`, the composite z-score in test [1] is 1.07; in [2], -0.258; in [3], -0.532; in [5], 1.51; in [6], 0.913; in test [7], -0.132. Also, the composite z-score in test [8] was 0.648; in test [9] it was 1.12; in [10], 0.927; in test [11], 0.476; in [13] it was 0.367; in test [14] it was -0.236. For the same compound, the composite z-score is -0.86 in test [15]; -0.118 in [16]; -0.349 in test [17]; -0.295 in test [18]; 1.27 in [19]; 0.101 in test [20]. Further, the z-score in test [4] was 0.88 (inactive); in test [12], -1.53.

For the compound `O=C(N1CCOCC1)[C@]1(CCS(=O)(=O)c2ccccc2)N=C(c2ccc(OCCCO)cc2)O[C@@H]1c1ccccc1`, the composite z-score in test [1] was 1.5; in [2], 1.18; in [3], 1.37; in test [5] it was 0.59; in test [6], 0.7; in test [7], -0.113. For the same compound, the composite z-score was 0.488 in test [8]; -0.753 in test [9]; 0.599 in test [10]; 0.794 in test [11]; -0.685 in test [13]; 1.52 in [14]. In addition, the composite z-score in test [15] was 1.14; in [16], -0.0445; in test [17], 0.123; in test [18] it was -0.087; in [19] it was 2.3; in test [20] it was 1.82. The z-score in [4] was -1.04 (inactive); in [12], -0.954.

Take `C=C(C(=O)CC[C@@H](OC(=O)c1ccccc1-c1ccccc1C(=O)O)c1ccc(OCCO)cc1)C(C)C`: the composite z-score in test [1] is 0.994; in [2], -0.0581; in [3], -0.375; in test [5], 1.22; in [6], 0.674; in [7], 0.267. In addition, the composite z-score was found to be 1.08 in test [8]; 0.776 in [9]; 0.768 in test [10]; 1.33 in [11]; 0.63 in test [13]; 0.653 in test [14]. Besides, the composite z-score in [15] is -0.698; in [16], 0.0162; in [17] it was 0.108; in [18], -0.095; in test [19], 1.3; in test [20], 0.478. Besides, the values for the z-score in [4] and in [12] were 0.379 (inactive) and -2.58, respectively.
